Read-out in test [1]: Matrix Metallopeptidase 9 (MMP9), MMP9 (gene 4318)
Kind of test: BSK_KF3CT_MMP9: BioMAP Diversity Plus: KF3CT Assay for Matrix Metallopeptidase 9 (MMP9) Biomarker Activity (AID 2283074).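 As to AC50: MMP9 protein level quantified by ELISA in the co-culture.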 The conditions noted are these: primary human keratinocytes with fibroblasts; actives raise or lower the signal. The procedure, abridged: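 Keratinocyte plus foreskin fibroblast human primary skin co-culture was dosed with chemical and MMP-9 was quantified by ELISA 24 h later. Bidirectional curve fitting used DMSO as negative control and activity baseline.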

Read-out in test [2]: urokinase plasminogen activator (uPA), PLAU (gene 5328)
As to the kind of experiment: BSK_KF3CT_uPA: BioMAP Diversity Plus: KF3CT Assay for urokinase plasminogen activator (uPA) Biomarker Activity (AID 2283075). Particulars: primary human keratinocytes with fibroblasts; actives raise or lower the signal. The procedure, abridged:
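Human keratinocyte plus foreskin fibroblast primary co-culture exposed to chemical for 24 h. uPA levels were quantified by ELISA, and activity was fitted bidirectionally against a DMSO negative-control baseline.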

Read-out in test [3]: CD40, CD40 (gene 958)
As to the kind of experiment: BSK_LPS_CD40: BioMAP Diversity Plus: LPS Assay for CD40 Biomarker Activity (AID 2283076). Particulars: primary human HUVEC with PBMC; actives raise or lower the signal. The procedure, abridged: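 Primary human umbilical vein endothelial cells co-cultured with peripheral blood mononuclear cells, LPS-stimulated, were dosed with chemical and read 24 h later. CD40 levels were measured by ELISA and fitted bidirectionally against DMSO as negative control and baseline.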

Read-out in test [4]: E-selectin (Homo sapiens) (UniProt P16581)
Kind of test: BSK_LPS_Eselectin: BioMAP Diversity Plus: LPS Assay for Eselectin Biomarker Activity (AID 2283077). The conditions noted are these: primary human HUVEC with PBMC; actives raise or lower the signal. The procedure, abridged:
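Human umbilical vein endothelial cells co-cultured with peripheral blood mononuclear cells under LPS stimulation; E-selectin measured by ELISA 24 h after chemical dosing. Activity fitted bidirectionally against DMSO as negative control and baseline.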

Read-out in test [5]: Interleukin-8 (IL8), CXCL8 (gene 3576)
Kind of test: BSK_LPS_IL8: BioMAP Diversity Plus: LPS Assay for Interleukin-8 (IL8) Biomarker Activity (AID 2283078). The conditions noted are these: primary human HUVEC with PBMC; actives raise or lower the signal. The procedure, abridged: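 Human umbilical vein endothelial cells co-cultured with PBMC were stimulated with LPS; IL-8 levels were measured by ELISA 24 h after chemical dosing. Activity was fitted bidirectionally against DMSO as negative control and baseline.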

The nature of test [6]: BSK_LPS_SRB: Viability Assessment in the BioMAP Diversity Plus: LPS Assay (AID 2283079).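 Also: total protein by sulforhodamine B absorbance as a cytotoxicity measure; measured one day after compound addition; fitted in both directions against DMSO so loss or gain of signal counts.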 The conditions noted are these: primary human HUVEC with PBMC. The procedure, abridged: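 Human umbilical vein endothelial cells co-cultured with PBMC (LPS system) were dosed for 24 h. Total protein was stained with 0.1% sulforhodamine B after 10% TCA fixation, read at 560 nm, and fitted bidirectionally against DMSO baseline.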

Read-out in test [7]: Monocyte Chemoattractant Protein-1 (MCP1), CCL2 (gene 6347)
Kind of test: BSK_LPS_MCP1: BioMAP Diversity Plus: LPS Assay for Monocyte Chemoattractant Protein-1 (MCP1) Biomarker Activity (AID 2283081).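 As to AC50: secreted MCP-1 protein quantified by ELISA in culture supernatant.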 The conditions noted are these: primary human HUVEC with PBMC; actives raise or lower the signal. The procedure, abridged: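 HUVEC plus PBMC co-culture (human primary cells, LPS system) exposed to test chemical for 24 h; MCP-1 measured by ELISA. Bidirectional curve fitting against DMSO baseline; parallel SRB total-protein staining flags overt cytotoxicity.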

The nature of test [8]: BSK_LPS_PGE2: BioMAP Diversity Plus: LPS Assay for Prostaglandin E2 (PGE2) Biomarker Activity (AID 2283082).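 As to AC50: secreted prostaglandin E2 measured by ELISA in LPS-stimulated co-culture.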 The conditions noted are these: primary human HUVEC with PBMC; actives raise or lower the signal. The procedure, abridged:
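Endpoint derived from bidirectional curve fitting versus DMSO of ELISA-measured PGE2 in LPS-stimulated human primary vascular co-culture (HUVEC with PBMC) harvested at 24 h.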

Read-out in test [9]: Macrophage colony-stimulating factor (MCSF), CSF1 (gene 1435)
Kind of test: BSK_LPS_MCSF: BioMAP Diversity Plus: LPS Assay for Macrophage colony-stimulating factor (MCSF) Biomarker Activity (AID 2283083). The conditions noted are these: primary human HUVEC with PBMC; actives raise or lower the signal. The procedure, abridged: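 Human umbilical vein endothelial cells co-cultured with peripheral blood mononuclear cells were exposed to compound for 24 h. M-CSF levels were measured by ELISA, and bidirectional curve fitting used DMSO as the negative control and baseline.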

Read-out in test [10]: Tissue Factor, F3 (gene 2152)
Kind of test: BSK_LPS_TissueFactor: BioMAP Diversity Plus: LPS Assay for Tissue Factor Biomarker Activity (AID 2283084). Particulars: primary human HUVEC with PBMC; actives raise or lower the signal. The procedure, abridged: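 Human umbilical vein endothelial cells co-cultured with peripheral blood mononuclear cells were dosed and stimulated with LPS. Cell-surface CD142 was quantified by ELISA at 24 h. Activity was fitted bidirectionally against DMSO baseline.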

Read-out in test [11]: Tumor necrosis factor (Homo sapiens) (UniProt P01375)
As to the kind of experiment: BSK_LPS_TNFa: BioMAP Diversity Plus: LPS Assay for Tumour Necrosis Factor alpha (TNFa) Biomarker Activity (AID 2283085). Particulars: primary human HUVEC with PBMC; actives raise or lower the signal. The procedure, abridged: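 Primary human vascular co-culture of HUVEC and PBMC; TNFa ELISA 24 h after treatment, analysed as increase or decrease relative to DMSO control.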

Read-out in test [12]: Vascular cell adhesion molecule 1 (VCAM1), VCAM1 (gene 7412)
As to the kind of experiment: BSK_LPS_VCAM1: BioMAP Diversity Plus: LPS Assay for Vascular cell adhesion molecule 1 (VCAM1) Biomarker Activity (AID 2283086). Particulars: primary human HUVEC with PBMC; actives raise or lower the signal. The procedure, abridged:
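Primary human vascular co-culture (umbilical vein endothelium plus PBMC) stimulated with LPS received chemical; 24 h later VCAM-1 was read by ELISA. Overt cytotoxicity was assessed by sulforhodamine B staining of parallel cultures at the same time point.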

Read-out in a further test: CD38, CD38 (gene 952)
As to the kind of experiment: BSK_SAg_CD38: BioMAP Diversity Plus: SAg Assay for CD38 Biomarker Activity (AID 2283087). Particulars: primary human HUVEC with PBMC; actives raise or lower the signal. The procedure, abridged: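 Fluorescence ELISA of cell-surface CD38 served as the read-out, with either increase or decrease fitted against DMSO controls. Cells were a human umbilical vein endothelium plus PBMC co-culture under SEB/TSST-1 stimulation, measured 24 h after dosing.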

Read-out in test [13]: CD40, CD40 (gene 958)
Kind of test: BSK_SAg_CD40: BioMAP Diversity Plus: SAg Assay for CD40 Biomarker Activity (AID 2283088). Particulars: primary human HUVEC with PBMC; actives raise or lower the signal. The procedure, abridged:
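Human umbilical vein endothelial cells co-cultured with PBMC; CD40 levels measured by ELISA with fluorescence read-out 24 h after chemical dosing. Gain or loss of signal fitted bidirectionally against DMSO baseline.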

Read-out in the next test: CD69, CD69 (gene 969)
Kind of test: BSK_SAg_CD69: BioMAP Diversity Plus: SAg Assay for CD69 Biomarker Activity (AID 2283089).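 As to AC50: cell surface CD69 protein quantified by ELISA with fluorescence detection.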 Particulars: primary human HUVEC with PBMC; actives raise or lower the signal. The procedure, abridged:
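Endothelial/PBMC co-culture; chemical added; 24 h incubation; CD69 ELISA with fluorescence detection; bidirectional fit vs DMSO.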

Read-out in test [14]: Monocyte Chemoattractant Protein-1 (MCP1), CCL2 (gene 6347)
Kind of test: BSK_SAg_MCP1: BioMAP Diversity Plus: SAg Assay for Monocyte Chemoattractant Protein-1 (MCP1) Biomarker Activity (AID 2283090). Particulars: primary human HUVEC with PBMC; actives raise or lower the signal. The procedure, abridged: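 MCP-1 levels in the endothelial–PBMC SAg co-culture were quantified by ELISA at 24 h post-dosing; both increases and decreases versus DMSO scored. Cytotoxicity monitored by SRB total protein in parallel cultures.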

Read-out in test [15]: E-selectin (Homo sapiens) (UniProt P16581)
Kind of test: BSK_SAg_Eselectin: BioMAP Diversity Plus: SAg Assay for Eselectin Biomarker Activity (AID 2283091). Particulars: primary human HUVEC with PBMC; actives raise or lower the signal. The procedure, abridged:
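HUVEC co-cultured with PBMC, compound dosed then read at 24 h; E-selectin measured by ELISA. Activity fitted bidirectionally against DMSO as negative control and baseline.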

Read-out in test [16]: Monokine induced gamma interferon (MIG), CXCL9 (gene 4283)
As to the kind of experiment: BSK_SAg_MIG: BioMAP Diversity Plus: SAg Assay for Monokine induced gamma interferon (MIG) Biomarker Activity (AID 2283092). The conditions noted are these: primary human HUVEC with PBMC; actives raise or lower the signal. The procedure, abridged:
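Measures CXCL9 protein by ELISA in a human vascular primary-cell co-culture (umbilical vein endothelium with PBMC) 24 h after chemical addition. Activity is scored up or down from the DMSO control.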

Test [17] is described as follows: BSK_SAg_PBMCCytotoxicity: PBMC Cytotoxicity Assessment in the BioMAP Diversity Plus: SAg Assay (AID 2283093).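 Also: PBMC viability measured as Alamar Blue reduction fluorescence at 546/580 nm; fitted both ways against DMSO so a hit may be loss or gain of signal.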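 As to AC50: PBMC superantigen activated with SEB plus TSST-1 one hour after compound addition.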 The conditions noted are these: primary human HUVEC with PBMC. The procedure, abridged:
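Human umbilical vein endothelial cells co-cultured with PBMC; PBMC (75,000/well) pre-treated with compound 1 h, then activated with SEB and TSST-1 (20 ng/mL final each) for 90 h. Alamar Blue added 6 h, fluorescence 546/580 nm; bidirectional fit versus DMSO.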

The source made the active and inactive calls. The calls were made as follows: active = hit-call score of the fitted dose curve at least 0.9, where 1 is the maximum; inactive = score below 0.9.

Tumor necrosis factor (Homo sapiens), sequence (P01375 whole entry, looked up): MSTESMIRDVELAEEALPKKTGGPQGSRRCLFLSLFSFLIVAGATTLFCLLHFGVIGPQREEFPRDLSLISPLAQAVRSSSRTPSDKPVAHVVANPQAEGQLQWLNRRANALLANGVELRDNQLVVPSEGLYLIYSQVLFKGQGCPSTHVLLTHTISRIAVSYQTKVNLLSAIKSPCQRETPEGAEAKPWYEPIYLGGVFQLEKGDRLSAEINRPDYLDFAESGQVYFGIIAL
E-selectin (Homo sapiens), sequence (P16581 whole entry, looked up): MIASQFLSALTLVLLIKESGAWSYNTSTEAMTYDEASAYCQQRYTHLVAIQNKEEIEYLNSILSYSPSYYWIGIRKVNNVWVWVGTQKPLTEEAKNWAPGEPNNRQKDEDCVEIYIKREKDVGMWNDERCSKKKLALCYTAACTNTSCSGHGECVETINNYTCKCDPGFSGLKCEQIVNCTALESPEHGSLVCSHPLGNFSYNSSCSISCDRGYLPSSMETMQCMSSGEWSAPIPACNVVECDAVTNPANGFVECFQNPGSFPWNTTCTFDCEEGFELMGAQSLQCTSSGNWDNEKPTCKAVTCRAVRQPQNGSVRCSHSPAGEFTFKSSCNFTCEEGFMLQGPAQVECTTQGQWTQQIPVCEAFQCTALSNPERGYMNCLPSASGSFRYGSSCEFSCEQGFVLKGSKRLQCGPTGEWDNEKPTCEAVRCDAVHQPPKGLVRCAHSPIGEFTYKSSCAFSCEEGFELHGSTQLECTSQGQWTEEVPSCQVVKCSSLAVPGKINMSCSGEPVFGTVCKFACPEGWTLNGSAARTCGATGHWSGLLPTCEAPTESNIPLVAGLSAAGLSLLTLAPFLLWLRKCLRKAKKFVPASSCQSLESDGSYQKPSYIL

`COP(=S)(OC)Oc1ccc(S(=O)(=O)N(C)C)cc1`: the outcome in test [1] is “inactive”; in test [2], “inactive”; with CD40, CD40 (gene 958) [3], “inactive”; in test [4], “inactive”; in test [5], “inactive”; in test [6] it was “inactive”. In addition, the result in test [7], in [8], in test [9], in [10], in test [11] and in test [12] was inactive. Moreover, the outcome in the test with CD38, CD38 (gene 952) was “inactive”; with CD40, CD40 (gene 958) [13] it was “inactive”; with CD69, CD69 (gene 969) it was “inactive”; in test [14], “inactive”; in [15], “inactive”; in test [16], “inactive”. Further, the outcome in [17] was inactive.

As for `CCNc1nc(NC(C)(C)C)nc(SC)n1`, the outcome is “inactive” in [1]; “inactive” in [2]; “inactive” in the test with CD40, CD40 (gene 958) [3]; “inactive” in test [4]; “inactive” in test [5]; “inactive” in test [6]. For the same molecule, the outcome in test [7] is “inactive”; in [8], “inactive”; in test [9], “inactive”; in test [10], “inactive”; in test [11], “inactive”; with CD38, CD38 (gene 952) it was “inactive”. Also, the outcome with CD40, CD40 (gene 958) [13] was “inactive”; in test [14], “inactive”; in [15], “inactive”; in [16] it was “inactive”; in [17], “inactive”. In addition, in the test with CD69, CD69 (gene 969), the AC50 is 14.6 µM (active).

With `O=C1C2(Cl)C3(Cl)C4(Cl)C(Cl)(Cl)C5(Cl)C3(Cl)C1(Cl)C5(Cl)C24Cl` (stereo unspecified), the AC50 in test [1] is 8.52 µM (active); in test [2] it was 11.1 µM (active); with CD40, CD40 (gene 958) [3], 7.66 µM (active); in test [4], 11.1 µM (active); in test [5], 14.5 µM (active); in [6], 6.4 µM (active). The AC50 in test [7] is 10.7 µM (active); in test [8], 9.92 µM (active); in test [9], 10.6 µM (active); in [10] it was 12 µM (active); in test [11], 11.6 µM (active); with CD38, CD38 (gene 952), 7.7 µM (active). The AC50 was 8.7 µM (active) in the test with CD40, CD40 (gene 958) [13]; 8.18 µM (active) with CD69, CD69 (gene 969); 11.2 µM (active) in [14]; 19.3 µM (active) in test [15]; 10.6 µM (active) in [16]; 5.7 µM (active) in test [17].

`CCC(C)(C)c1ccc(O)c(C(C)(C)CC)c1`: the half-maximal activity concentration (AC50) in [1] is 10.3 µM (active); in test [2], 7.77 µM (active); with CD40, CD40 (gene 958) [3] it was 13.6 µM (active); in [4], 27 µM (active); in test [5], 28.1 µM (active); in [6], 15 µM (active). Also, the AC50 in [7] was 25.1 µM (active); in [9] it was 18.4 µM (active); in [10] it was 15.9 µM (active); in test [11], 13.1 µM (active); in test [12] it was 25 µM (active); with CD38, CD38 (gene 952), 14.9 µM (active). Further, the AC50 in the test with CD40, CD40 (gene 958) [13] was 13 µM (active); with CD69, CD69 (gene 969) it was 13.7 µM (active); in [15], 9.83 µM (active); in [16] it was 20.8 µM (active); in [17], 9.42 µM (active). In addition, the outcome in test [8] was inactive.

Regarding `O=C(Nc1ccc2[nH]ccc2c1)c1cc2cc(F)ccc2n1Cc1cccc(F)c1`, the AC50 is 4.6 µM (active) in [1]; 8.64 µM (active) in test [2]; 8.35 µM (active) with CD40, CD40 (gene 958) [3]; 12.4 µM (active) in test [4]; 10.4 µM (active) in test [5]; 13.2 µM (active) in test [6]. Further, the AC50 is 10.4 µM (active) in test [7]; 20 µM (active) in test [8]; 14 µM (active) in [9]; 8.59 µM (active) in test [10]; 26.5 µM (active) in test [11]; 10.3 µM (active) in the test with CD38, CD38 (gene 952). In addition, the AC50 was 8.2 µM (active) in the test with CD40, CD40 (gene 958) [13]; 10.6 µM (active) in the test with CD69, CD69 (gene 969); 9.29 µM (active) in test [14]; 12.8 µM (active) in test [15]; 12.7 µM (active) in [16]; 9.98 µM (active) in test [17].

The AC50 is the concentration at which the activity in the assay is half-maximal.

The values are drawn from PubChem BioAssay (EPA / NIEHS).
